Results from PubChem BioAssay (NCI).
This is part of a sample that, as a whole, favours compounds with a hit. Of some 83,000 tested, about 20% had one in any assay.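 Cell lines were cultured in 96-well plates, exposed to a single compound concentration, and assessed for percent growth 48 hours later.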 Active and inactive are the calls of the source. Rule for the calls: active = growth percent below 10; inactive = the rest.

These compounds were tested on OVCAR-4 ovarian (assay: NCI-60 one-dose screen, 48 h (100 = growth as untreated, 0 = no growth, -100 = all killed)). Conditions: 10 µM unless noted.
With `Cc1ccc(C2=NN(c3ccc(S(N)(=O)=O)cc3)C(c3cn(-c4ccccc4)nc3-c3ccccc3)C2)cc1` (centres undefined) the growth was 105% (inactive).
In the case of `CCN1C(=O)N(CC)C2C1NN=c1s/c(=C\c3cccc(F)c3)c(=O)n12` (centres undefined), the growth is reported as 44.1% (inactive).
For `O=c1[nH]c(-c2cn(-c3ccc(Cl)cc3)nn2)nc2ccccc12`, the growth was 36% (inactive).
For `C=CCN=C1NC(=O)/C(=C/c2cc(C(C)(C)C)c(O)c(C(C)(C)C)c2)S1`, the growth was 70.3% (inactive).
For `O=c1[nH]c(CN2CCN(c3ccccc3F)CC2)nc2sc3c(c12)CCC3`, the growth was 112% (inactive).
With `COc1ncc(-c2ccc3ncnc(Nc4cccc(Cl)c4)c3c2)cc1NS(=O)(=O)C1CC1` the growth was 34.8% (inactive).
`Nc1nc(Cl)c2c(ncn2Cc2ccc(CCl)cc2)n1` was tested, and the growth was 96.1% (inactive).
`O=S(=O)(NCCCNc1cc(-c2cn(-c3ccccc3)nc2-c2cccc(O)c2)ccn1)c1cccc2ccccc12` was tested, and the growth was 45.2% (inactive).
For `CC1CCN(C(=O)CSc2nc3sc4c(c3c(=O)[nH]2)CCCC4)CC1`, the growth was 108% (inactive).
In the case of `Cc1cc(Nc2nc(C(=O)Nc3ccccc3)nc3ccccc23)n[nH]1`, the growth is reported as 44.6% (inactive).
With `O=[N+]([O-])c1cc(S(=O)(=O)OCC2CO2)ccc1Cl` (centres undefined) the growth was 106% (inactive).
In the case of `N#CC1=C(N)n2nc(-c3ccncc3)nc2NC1c1cccc2ccccc12` (centres undefined), the growth is reported as 80.4% (inactive).
For `O=C1NC(Cc2c[nH]c3ccccc23)C(=O)N1Cc1ccc(Cl)cc1` (centres undefined), the growth was 96.9% (inactive).
For `CSc1ccccc1C#C/C=C\C#Cc1ccccc1N1CCCC1=O`, the growth was 59.7% (inactive).
